Test [1] in a line: qHTS assay to identify small molecule agonists of the vitamin D receptor (VDR) signaling pathway - cell viability counter screen (AID 743224). Further: nearly all actives have a fitted effect of over 50% in size. Further: potency means the concentration at half of the fitted maximal effect. The essentials:
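Counter screen run in the same wells as the VDR-bla reporter assay: CellTiter-Glo luminescence, 30 min at room temperature, after 16 h compound treatment at 37C of cells pre-plated for 4 h.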
For orientation: In qHTS, concentration-response curves come from the screen itself.

A short description of test [2]: qHTS assay to identify small molecule agonists of the NFkB signaling pathway (AID 1159509; active means well fitted curve in the direction sought with a large enough effect in the signal ratio in the repeat runs, not every such curve was filed as active; the % refers to the signal ratio; further: series mostly up to about 61 µM; on the % scale 0 is the no-effect control and ±100 the full control effect). The essentials: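 Pathway activation was measured in ME-180 cells stably expressing beta-lactamase under NF-kB response element control. Substrate cleavage was read as the 460/530 nm emission shift after 5 hr compound incubation.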
Test [3] in a line: qHTS assay to identify small molecule agonists of the NFkB signaling pathway - cell viability counter screen (AID 1159515; calls by dose curve; further: nearly all actives have a fitted effect of over 55% in size; further: potency means the concentration at half of the fitted maximal effect). The method, boiled down: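 Read by CellTiter-Glo luminescence (30 min, room temperature) in the wells also used for the beta-lactamase FRET read. ME-180 NFkB-bla cells at 2,000 per well were plated overnight, then exposed to compound for 5 hr at 37 C.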
Test [4] is described as follows: qHTS assay to identify small molecule agonists of the endoplasmic reticulum stress response signaling pathway - cell viability counter screen (AID 1159517; calls by dose curve; further: nearly all actives have a fitted effect of over 50% in size; further: potency means the concentration at half of the fitted maximal effect). The method, boiled down:
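Cpd-treated ESRE-bla HeLa (5 hr, 37 C) → LiveBLAzer 2 hr RT → CellTiter-Glo 30 min RT → luminescence.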

Test [5] in a line: qHTS assay to identify small molecule agonists of the AP-1 signaling pathway - cell viability counter screen (AID 1159525; calls by dose curve; further: nearly all actives have a fitted effect of over 55% in size). The essentials:
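Each titration point was normalised to DMSO and tetra n-octyl ammonium bromide controls. The read was Cell Titer Glo luminescence after 30 min at RT, following 5 h compound exposure of ME-180 AP-1-bla cells at 37 °C.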

Test [6] in a line: qHTS assay to identify small molecule agonists of the AP-1 signaling pathway (AID 1159526; calls by dose curve; further: on the % scale 0 is the no-effect control and ±100 the full control effect).
Test [7] is described as follows: qHTS assay to identify small molecule agonists of the RXR signaling pathway - cell viability counter screen (AID 1159529). Further: nearly all actives have a fitted effect of over 50% in size. Further: potency means the concentration at half of the fitted maximal effect. The essentials:
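Tox21 10K compounds were tested for cytotoxicity against GeneBLAzer RXR-alpha HEK 293T cells grown in 2% charcoal-stripped FBS. Exposure lasted 16 hr at 37 C, 5% CO2; viability read by CellTiter-Glo luminescence.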

Test [8] in a line: qHTS assay to identify small molecule antagonists of the retinoid acid receptor (RAR) signaling pathway - cell viability counter screen (AID 1159551). Further: on the % scale 0 is the no-effect control and ±100 the full control effect; nearly all actives have a fitted effect of over 35% in size. The method, boiled down: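 Cytotoxicity counter screen: ATP content quantified by CellTiter-Glo luminescence in C3RL4 cells treated 6 hr at 37 C with compound and retinol (1 uM final). Cells plated at 1,000/well and cultured overnight before dosing.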

Test [9] can be described thus: qHTS assay to identify small molecule agonists of the retinoic acid receptor (RAR) signaling pathway (AID 1159553). Further: on the % scale 0 is the no-effect control and ±100 the full control effect. The essentials: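 Luminescence was measured 30 min after luciferase reagent addition at room temperature. Before that, C3RL4 reporter cells (1,000 per well, plated overnight) were treated with compound for 6 hr at 37 C and 5% CO2.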
In test [10] the target is Nuclear receptor ROR-gamma (Homo sapiens) (UniProt P51449). As to the kind of experiment: qHTS assay to identify small molecule antagonists of the retinoid-related orphan receptor gamma (ROR-gamma) signaling pathway (AID 1159521; further: nearly all actives have a fitted effect of over 50% in size; further: potency means the concentration at half of the fitted maximal effect). The method, boiled down: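 Readout: ONE-Glo luciferase luminescence, 30 min at room temperature. System: Tet-on RORγ CHO, RORE-LUC. Sequence: compound 2 h, doxycycline 1 uM final, 16 h at 37 C.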

A short description of test [11]: qHTS assay to identify small molecule antagonists of the retinoic acid receptor (RAR) signaling pathway (AID 1159552; further: nearly all actives have a fitted effect of over 50% in size; further: potency means the concentration at half of the fitted maximal effect). The method, boiled down:
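Overnight-plated C3RL4 reporter cells get compound, then retinol to 1 uM final; plates sit 6 hr at 37 C, 5% CO2. A luciferase reagent is added and light output recorded after 30 min at room temperature.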

Test [12] can be described thus: qHTS assay to identify small molecule antagonists of the estrogen related receptor (ERR) signaling pathway - cell viability counter screen (AID 1224818). Further: series mostly up to about 46 µM; on the % scale 0 is the no-effect control and ±100 the full control effect. The essentials: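 Cytotoxicity counter screen: fluorescence from CellTiter-Fluor, added after 17.5 h compound exposure at 37 C and read 30 min later. ERR cell line seeded at 2,000 cells/well, preincubated 6 h before dosing.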

Test [13] can be described thus: qHTS assay to identify small molecule agonists of the estrogen related receptor (ERR) signaling pathway (AID 1224820). Further: on the % scale 0 is the no-effect control and ±100 the full control effect. The essentials:
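An ERR cell line provided by NTP was seeded at 2,000 cells per well and allowed to settle for 6 h before compounds in DMSO were added. After 18 h at 37 C, luciferase activity was measured by One-Glo luminescence.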

Test [14] can be described thus: qHTS assay to identify small molecule antagonists of the estrogen related receptor signaling pathway with the pleiotropic PPARgamma coactivator (PGC) cell viability counter screen (AID 1224822). The essentials:
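Viability counter-screen read by fluorescence intensity after 30 min with CellTiter-Fluor at 37 C; PGC/ERR reporter cells were exposed to compounds for 17.5 h at 37 C following a 6 h preincubation.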

Test [15] can be described thus: qHTS assay to identify small molecule antagonists of the vitamin D receptor (VDR) signaling pathway - cell viability counter screen (AID 743225). The method, boiled down: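 Cytotoxicity toward the VDR-bla HEK 293T line was scored by ATP-based CellTiter-Glo luminescence, read in the wells already used for the beta-lactamase readout after 16 h compound treatment under 3 nM 1-alpha,25-dihydroxyvitamin D3 stimulation.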

Test [16] can be described thus: qHTS assay to identify small molecule antagonists of the retinoid-related orphan receptor gamma (ROR-gamma) signaling pathway - cell viability counter screen (AID 1159520). Further: nearly all actives have a fitted effect of over 50% in size. Further: potency means the concentration at half of the fitted maximal effect. The essentials:
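Tet-on ROR gamma CHO cells (1,000/well) were plated 4 hr, given compounds in DMSO for 2 hr at 37 C, then induced with 1 uM final doxycycline for 16 hr. Viability was read as ATP by CellTiter-Glo luminescence after 30 min.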

Test [17] concerns the target Retinoic acid receptor RXR-alpha (Homo sapiens) (UniProt P19793). The test can be described thus: qHTS assay to identify small molecule agonists of the RXR signaling pathway (AID 1159527; calls by dose curve; further: on the % scale 0 is the no-effect control and ±100 the full control effect; nearly all actives have a fitted effect of over 35% in size). The method, boiled down:
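Reporter activation is measured as beta-lactamase activity via FRET substrate cleavage (emission 460/530 nm) in HEK 293T cells expressing an RXR-alpha-driven bla construct, following 16 hr compound exposure at 37 C.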

The nature of test [18]: qHTS assay to identify small molecule antagonists of the estrogen related receptor (ERR) signaling pathway (AID 1224819). The essentials: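 LOPAC library screened for antagonism as reduced One-Glo luminescence in ERR reporter cells (2,000/well). Compounds were added after 6 h pre-incubation and left 18 h at 37C; reading followed a 30 min room-temperature reagent step.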

Test [19] relates to estrogen-related receptor alpha (ERRalpha) with PGC-1alpha coactivator, human. As to the kind of experiment: qHTS assay to identify small molecule antagonists of the estrogen related receptor signaling pathway with the pleiotropic PPARgamma coactivator (PGC) (AID 1224821; calls by dose curve). The method, boiled down: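 A PGC/ERR cell line supplied by NTP is seeded, allowed 6 h at 37 C, and treated with test compounds in DMSO for 18 h. Signal is then measured as luciferase luminescence using One-Glo.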

Test [20] is described as follows: qHTS assay to identify small molecule agonists of the endoplasmic reticulum stress response signaling pathway (AID 1159516; active means well fitted activation curve with a large enough effect in the signal ratio in the repeat runs, not every such curve was filed as active; the % refers to the signal ratio; further: on the % scale 0 is the no-effect control and ±100 the full control effect). The essentials:
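Ratiometric FRET readout (405 nm excitation; 460 and 530 nm emission) of a beta-lactamase gene driven by the ER stress response element, after 2 hr substrate loading. HeLa ESRE-bla cells were seeded overnight and treated with compounds for only 5 hr at 37 C.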

Inconclusive results are not listed. A number with no mark means an inactive call. Activity calls are given as the source filed them. Unless noted, the call rests on the fitted dose curve; in most records, active means well fitted curve in the direction sought with a large enough effect in the repeat runs; inconclusive means weak or mixed curves; inactive means no such curve, though single readings can be large; an effect the other way counts as inactive or inconclusive.

Retinoic acid receptor RXR-alpha (Homo sapiens), sequence (P19793 whole entry, looked up): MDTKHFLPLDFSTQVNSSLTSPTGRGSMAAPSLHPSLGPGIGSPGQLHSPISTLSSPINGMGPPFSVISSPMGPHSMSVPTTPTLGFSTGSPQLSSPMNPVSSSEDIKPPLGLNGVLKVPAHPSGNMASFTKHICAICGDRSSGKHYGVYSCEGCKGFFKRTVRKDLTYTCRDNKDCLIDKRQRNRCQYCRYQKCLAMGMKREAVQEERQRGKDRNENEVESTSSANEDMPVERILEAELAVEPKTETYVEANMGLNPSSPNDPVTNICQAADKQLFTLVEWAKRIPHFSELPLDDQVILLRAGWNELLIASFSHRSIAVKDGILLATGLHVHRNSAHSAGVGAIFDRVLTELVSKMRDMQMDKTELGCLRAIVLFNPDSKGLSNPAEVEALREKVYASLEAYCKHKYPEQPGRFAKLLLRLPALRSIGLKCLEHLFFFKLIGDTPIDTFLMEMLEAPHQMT

Take `CC(C)(OO)c1ccccc1`: the figures for the Potency in test [1] and in [4] were 54.9 µM (active) and 43.6 µM (active), respectively. In addition, the molecule was called inactive in test [2] and in test [6]. Further, the Potency result in [3], in test [5], in [7], in test [8] and in test [9] was “inactive” in each case.

As for `CC(O)(CS(=O)(=O)c1ccc(F)cc1)C(=O)Nc1ccc(C#N)c(C(F)(F)F)c1` (configuration not stated), the Potency entry in test [1], in test [3], in [4], in test [5], in test [8] and in [11] was “inactive” throughout. Besides, the Potency entry in [9] and in test [14] was “inactive” in each case. Also, the molecule was called inactive in test [2], in test [6], in test [12] and in test [13]. In addition, the Potency in [10] was 25.2 µM (active); in test [7] it was 22.7 µM (active).

Regarding `c1ccc(CN2CCNCC2)cc1`, the Potency result in test [1], in [15], in test [3], in [4], in [16] and in [5] was “inactive” each time. The Potency entry in test [17], in test [7], in test [8] and in test [11] was “inactive” each time. The outcome in test [2] and in test [6] was inactive.

On to `NCC(CC(=O)O)c1ccc(Cl)cc1` (configuration not stated), for which the activity change, negative = cytotoxicity in [1] was 15.2% [at 0.55 µM]; in [7], 15% [at 0.29 µM]; in test [8], -0.97% [at 0.349 µM]. Also, the viability change, negative = cytotoxic in test [15] is 6.5% [at 0.628 µM]; in test [5], -1.57% [at 0.29 µM]. The activation in [2] was 0.398% [at 0.628 µM]; in [6], -1.64% [at 0.29 µM]; in test [17], 1.21% [at 0.29 µM]. Also, in test [3], the activity, negative = cytotoxic is 1.83% [at 0.628 µM]. In addition, the activity, negative = cytotoxicity in test [16] was -1.2% [at 0.349 µM]. Moreover, in test [10], the activity change, negative = inhibition is 4.26% [at 0.35 µM]. Moreover, the result in [12], in test [18] and in test [13] was inactive. Further, the Potency result in [19] and in test [14] was “inactive” in each case.

As to `CC(C)(C)c1cc([N+](=O)[O-])cc([N+](=O)[O-])c1O`, the call in test [2] was inactive. In addition, the Potency entry in test [3], in test [4], in test [5], in test [7] and in [8] was “inactive” each time. In addition, in [10], the Potency is 6.09 µM (active).

For the molecule `O=NN1CCCCCC1`, the Potency result in test [1], in test [15], in test [3], in test [4], in test [10] and in test [5] was “inactive” throughout. Moreover, the Potency entry in [7], in [8], in test [11] and in test [9] was “inactive” in each case. Further, the outcome in test [2] and in test [6] was inactive.

On to `CCCCCCCCCC(=O)O[C@H]1CC[C@H]2[C@@H]3CCC4=CC(=O)CC[C@@H]4[C@H]3CC[C@]12C`, for which the Potency entry in test [15], in test [3], in [4], in test [10], in test [5] and in [7] was “inactive” in each case. The Potency result in test [8], in test [11] and in [9] was “inactive” throughout. Moreover, the molecule was classed as inactive in test [2] and in [6].

Take `O=S1OC[C@@H]2[C@H](CO1)[C@]1(Cl)C(Cl)=C(Cl)[C@@]2(Cl)C1(Cl)Cl` (some centres not stated): the Potency was 49 µM (active) in [1], 54.5 µM (active) in test [10] and 49 µM (active) in [7]. For the same molecule, the Potency entry in [15], in [3], in test [16] and in [8] was “inactive” in each case. Moreover, in test [2], the outcome was inactive.

Turning to `Cc1ccccc1CCl`, the Potency result in test [1], in [15], in test [3], in [4], in test [16] and in test [10] was “inactive” in each case. The Potency result in test [17], in [7], in [8] and in test [9] was “inactive” throughout. The molecule was called inactive in test [2] and in test [6].

Regarding `C/C(=C\c1ccccc1)[N+](=O)[O-]`, the Potency was 24.5 µM (active) in [1]; 54.9 µM (active) in test [3]; 27.3 µM (active) in test [16]; 19.3 µM (active) in test [10]; 30.6 µM (active) in [11]. Also, the result in test [2] was inactive. Besides, the Potency entry in test [5], in test [7] and in test [8] was “inactive” in each case.

In the case of `CCOP(O)OCC`, the Potency entry in test [1], in test [15], in test [4], in [16], in test [10] and in [5] was “inactive” each time. Further, the Potency result in [7], in test [8] and in test [9] was “inactive” throughout. Further, the molecule was classed as inactive in test [2], in test [20] and in test [6].

The values above are taken from PubChem BioAssay (Tox21).
